A short description of assay [1]: kinase inhibitors against Plasmodium liver-stage infection, cell-based, known kinase inhibitor set, luminescence, hepatoma host viability (AID 624392).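 Further: infected cells incubated roughly two days before readout.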 Conditions: Plasmodium liver stage in hepatoma cells, luciferase luminescence, concentration not given here; liver cell % of control: measured here: host liver cell viability; parasite % of control: stronger effect = lower value.

A short description of assay [2]: modulators of glucocorticoid suppression of NF-kB, cell-based, luciferase, IL-1B stimulus, dexamethasone (AID 624486).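 On percent of negative control (+Dex): 100% = mean signal of vehicle control wells on the plate.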 Conditions: NF-kB luciferase reporter, IL-1B + dexamethasone, luminescence; percent of negative control (+Dex): actives lie on both sides, concentration not given here; z-score: measured here: IL-1B alone, no Dex. (In a reporter assay the amount or activity of a reporter protein is the signal.)

Assay [3] is described as follows: kinase inhibitors altering Pseudomonas killing of worms, whole organism (AID 651566).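 Further: tested at 14 µM; sign flipped so higher z means a lower ratio.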 Conditions: C. elegans killed by P. aeruginosa, survival ratio.
The nature of assay [4]: activators of macrophage pro-inflammatory response, cell-based, murine, luminescence (AID 652131). The following applies: murine macrophage pro-inflammatory reporter, stronger effect = higher value.
The target in assay [5] is Cellular tumor antigen p53 (Homo sapiens) (UniProt P04637). As to the kind of experiment: kinase inhibitors altering GFP-p53 stability in HPV16-positive cells, imaging, known kinase inhibitor set, EGFP/DsRed ratio (AID 1053116).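 Further: cells exposed to compounds for 24 h at 37 °C before reading.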 The following applies: stronger effect = higher value; EGFP object count: measured here: GFP-p53 positive objects count.
The nature of assay [6]: IRF3 reporter activation in THP-1 macrophages, cell-based, PMA-stimulated THP-1, luminescence (AID 1053176). The following applies: PMA-differentiated THP-1, IRF3 reporter luminescence; stronger effect = higher value.
Assay [7] in a line: survival rescue of mitochondrial mutant cells in low glucose, primary screen, MELAS cybrids, Rieske KO mouse fibroblasts, CellTiter-Glo (AID 1508586;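 active means mean z-score across replicates of 1.96 or higher in either the MELAS or the Rieske mutant cell line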;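 further: z relative to plate mean and SD of compound and empty wells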). (In general: In ATP-based viability assays light output follows the ATP content of the culture.)
The mark [8] stands for this setting: MELAS cybrid survival, CellTiter-Glo 48 h, stronger effect = higher value.
Where [9] appears, read: Rieske KO mouse fibroblast survival, CellTiter-Glo 72 h.

The text below walks through data of PubChem BioAssay.

Active and inactive are the calls of the source. Unless noted, how the calls were made is not given here.

Cellular tumor antigen p53 (Homo sapiens), sequence (P04637 whole entry, looked up): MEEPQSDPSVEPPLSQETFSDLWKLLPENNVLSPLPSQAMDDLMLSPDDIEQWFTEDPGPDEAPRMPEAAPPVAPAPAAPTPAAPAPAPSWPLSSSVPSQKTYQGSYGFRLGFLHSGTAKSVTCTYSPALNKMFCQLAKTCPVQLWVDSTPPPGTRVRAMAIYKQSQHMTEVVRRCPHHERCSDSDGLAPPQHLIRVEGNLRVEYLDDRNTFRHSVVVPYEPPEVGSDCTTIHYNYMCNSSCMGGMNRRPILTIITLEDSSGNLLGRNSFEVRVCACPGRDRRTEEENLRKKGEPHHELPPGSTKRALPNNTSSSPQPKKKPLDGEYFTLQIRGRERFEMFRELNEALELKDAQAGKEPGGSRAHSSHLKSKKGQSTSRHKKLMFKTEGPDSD

In the case of `Fc1ccc(-c2nn3ccccc3c2-c2ccncc2)cc1`, the liver cell % of control in assay [1] was found to be 99.4%. In addition, the parasite % of control in assay [1] is 91.2% (inactive). Besides, the percent of negative control (+Dex) in assay [2] is 90% (inactive). The z-score in assay [2] was 0.26; in assay [3] it was -0.5 (inactive); in assay [4], -0.011 (inactive); in assay [7] (setting [8]), 0.183 (inactive); in assay [7] (setting [9]) it was -0.338. For the same compound, in assay [5], the EGFP object count stood at 4.5. Besides, in assay [5], the EGFP/DsRed ratio is 0.0996 (inactive). Also, the fraction signal in assay [6] was 0.0045 (inactive).
`COc1cccc(-c2c[nH]c3c(N/N=C/c4ccncc4)ncnc23)c1` gave a liver cell % of control in assay [1] of 72.3%. Also, the parasite % of control in assay [1] is 30.4% (inactive). Also, the percent of negative control (+Dex) in assay [2] is 129% (inactive). Moreover, the z-score is -0.36 in assay [2]; -0.245 (inactive) in assay [3]; -1.59 (inactive) in assay [4]; -0.187 (inactive) in assay [7] (setting [8]); 0.000787 in assay [7] (setting [9]). Moreover, the EGFP object count in assay [5] came to 4. Moreover, in assay [5], the EGFP/DsRed ratio is 0.121 (inactive). Moreover, in assay [6], the fraction signal is 0.002 (inactive).
In the case of `COC(=O)Nc1nc2ccc(Oc3ccc(NC(=O)Nc4cccc(C(=O)O)c4)cc3)cc2[nH]1`, the liver cell % of control in assay [1] was 122%. Further, in assay [1], the parasite % of control was 180% (inactive). Further, the percent of negative control (+Dex) in assay [2] was 118% (inactive). In addition, the z-score in assay [2] was 1.69; in assay [3] it was 0.33 (inactive); in assay [4] it was -0.479 (inactive); in assay [7] (setting [8]) it was -0.776 (inactive); in assay [7] (setting [9]), -0.262. In addition, the EGFP object count in assay [5] came out at 5.5. For the same compound, the EGFP/DsRed ratio in assay [5] was 0.0528 (inactive). Also, the fraction signal in assay [6] was -0.002 (inactive).
Regarding `O=C1Nc2ccc(C(=O)c3ccco3)cc2/C1=C/c1cc(Cl)c(O)c(Cl)c1`, the liver cell % of control in assay [1] amounted to 143%. Also, the parasite % of control in assay [1] was 74.2% (inactive). Also, the percent of negative control (+Dex) in assay [2] is 91% (inactive). Also, the z-score is 0.035 in assay [2]; 0.21 (inactive) in assay [3]; -0.774 (inactive) in assay [4]; -1.39 (inactive) in assay [7] (setting [8]); -0.429 in assay [7] (setting [9]). Also, in assay [5], the EGFP object count is 4.5. Further, in assay [5], the EGFP/DsRed ratio was 0.0627 (inactive). In addition, in assay [6], the fraction signal was -0.005 (inactive).
Consider `CN(C)C(=O)O[C@H]1CN[C@H](C#Cc2cc3ncnc(Nc4ccc(OCc5cccc(F)c5)c(Cl)c4)c3s2)C1`, for which, in assay [1], the liver cell % of control was found to be 97.6%. The parasite % of control in assay [1] was 127% (inactive). The percent of negative control (+Dex) in assay [2] was 92% (inactive). For the same compound, the z-score in assay [2] is -0.215; in assay [3] it was 0.225 (inactive); in assay [4], -0.738 (inactive); in assay [7] (setting [8]), -0.153 (inactive); in assay [7] (setting [9]) it was -0.193. For the same compound, in assay [5], the EGFP object count stood at 2. In addition, the EGFP/DsRed ratio in assay [5] was 0.131 (inactive). Also, the fraction signal in assay [6] is 0.001 (inactive).
Consider `Cc1cccc2c(N=Nc3ccc(S(N)(=O)=O)cc3)c(O)[nH]c12`, for which, in assay [1], the liver cell % of control turned out to be 89.8%. In addition, in assay [1], the parasite % of control was 131% (inactive). Moreover, the percent of negative control (+Dex) in assay [2] is 111% (inactive). Moreover, the z-score is 1.54 in assay [2]; -0.125 (inactive) in assay [3]; -0.036 (inactive) in assay [4]; 0.912 (inactive) in assay [7] (setting [8]); -0.47 in assay [7] (setting [9]). The EGFP object count in assay [5] was determined as 3.5. Moreover, in assay [5], the EGFP/DsRed ratio is 0.095 (inactive). The fraction signal in assay [6] was -0.0075 (inactive).
As to `CNC(=O)c1sc(-n2cnc3cc(OC)c(OC)cc32)cc1OCc1ccccc1C(F)(F)F`, in assay [1], the liver cell % of control was determined as 124%. In assay [1], the parasite % of control is 77.7% (inactive). The percent of negative control (+Dex) in assay [2] was 68.5% (inactive). In addition, the z-score was -0.645 in assay [2]; -0.51 (inactive) in assay [3]; -0.587 (inactive) in assay [4]; -0.801 (inactive) in assay [7] (setting [8]); -0.0583 in assay [7] (setting [9]). Also, the EGFP object count in assay [5] came out at 5.5. Besides, the EGFP/DsRed ratio in assay [5] was 0.105 (inactive). In addition, the fraction signal in assay [6] was -0.005 (inactive).
For `Cc1ccc2c(-c3ccnc(Nc4cccc(C(F)(F)F)c4)n3)c(-c3ccccc3)nn2n1`, the liver cell % of control in assay [1] worked out at 84.8%. The parasite % of control in assay [1] is 47.5% (inactive). In addition, the percent of negative control (+Dex) in assay [2] is 89.5% (inactive). For the same compound, the z-score in assay [2] is -3.32; in assay [3] it was -0.495 (inactive); in assay [4], -1.57 (inactive); in assay [7] (setting [8]), 0.907 (inactive); in assay [7] (setting [9]), -0.257. In assay [5], the EGFP object count was 2.5. For the same compound, in assay [5], the EGFP/DsRed ratio was 0.0663 (inactive). Besides, the fraction signal in assay [6] is -0.0065 (inactive).
On to `Nc1ccc(C#Cc2cncnc2Nc2ccc(OCc3cccc(F)c3)c(Cl)c2)cc1`, for which the liver cell % of control in assay [1] came out at 98%. Also, the parasite % of control in assay [1] was 136% (inactive). In addition, the percent of negative control (+Dex) in assay [2] is 106% (inactive). The z-score in assay [2] is 0.915; in assay [3] it was -0.52 (inactive); in assay [4], -0.735 (inactive); in assay [7] (setting [8]) it was -0.813 (inactive); in assay [7] (setting [9]), -0.0706. Besides, the EGFP object count in assay [5] came to 4. Besides, in assay [5], the EGFP/DsRed ratio was 0.276 (inactive). In addition, the fraction signal in assay [6] is 0.001 (inactive).
On to `CN(C)C(=O)O[C@@H]1CN[C@@H](C#Cc2cc3ncnc(Nc4ccc(OCc5cccc(F)c5)c(Cl)c4)c3s2)C1`, for which the liver cell % of control in assay [1] turned out to be 108%. Besides, in assay [1], the parasite % of control is 112% (inactive). Moreover, in assay [2], the percent of negative control (+Dex) is 87% (inactive). Moreover, the z-score is -0.155 in assay [2]; 0.705 (inactive) in assay [3]; -0.722 (inactive) in assay [4]; 0.394 (inactive) in assay [7] (setting [8]); -0.329 in assay [7] (setting [9]). In addition, in assay [5], the EGFP object count is 4. For the same compound, the EGFP/DsRed ratio in assay [5] was 0.0417 (inactive). Moreover, the fraction signal in assay [6] was -0.0055 (inactive).
With `CNC(=O)c1cncc(/C=C/c2c(C)cccc2C)c1`, the liver cell % of control in assay [1] was 106%. Besides, the parasite % of control in assay [1] was 86.6% (inactive). For the same compound, in assay [2], the percent of negative control (+Dex) is 91.5% (inactive). For the same compound, the z-score in assay [2] is 0.11; in assay [3], 0.025 (inactive); in assay [4], -0.466 (inactive); in assay [7] (setting [8]), 1.23 (inactive); in assay [7] (setting [9]), 0.0124. In assay [5], the EGFP object count worked out at 4. Further, the EGFP/DsRed ratio in assay [5] is 0.149 (inactive). Further, in assay [6], the fraction signal was 0.0135 (inactive).
As for `CC(=O)NCc1cccc(C#Cc2cncnc2Nc2ccc(OCc3cccc(F)c3)c(Cl)c2)c1`, the liver cell % of control in assay [1] amounted to 86.2%. Further, the parasite % of control in assay [1] is 90.8% (inactive). In assay [2], the percent of negative control (+Dex) is 77% (inactive). In addition, the z-score in assay [2] was -1.32; in assay [3], 0.19 (inactive); in assay [4] it was -0.99 (inactive); in assay [7] (setting [8]), 0.0992 (inactive); in assay [7] (setting [9]), -0.0459. The EGFP object count in assay [5] turned out to be 5.5. Further, in assay [5], the EGFP/DsRed ratio was 0.157 (inactive). For the same compound, in assay [6], the fraction signal is 0.004 (inactive).
`CCn1c(-c2nonc2N)nc2cncc(C(=O)NCCNC)c21` had a liver cell % of control in assay [1] of 80.5%. Further, in assay [1], the parasite % of control was 190% (inactive). Further, the percent of negative control (+Dex) in assay [2] is 89% (inactive). The z-score in assay [2] was -0.865; in assay [3], 0.43 (inactive); in assay [4], -0.531 (inactive); in assay [7] (setting [8]), 3 (active); in assay [7] (setting [9]) it was 0.0886. In addition, in assay [5], the EGFP object count came out at 7. Further, in assay [5], the EGFP/DsRed ratio was 0.122 (inactive). Besides, the fraction signal in assay [6] is -0.011 (inactive).
